ADAM10 inh: human ADAM10 inhibitors, primary screen, biochemical, QFRET, HTS; Disintegrin and metalloproteinase domain-containing protein 10 (Homo sapiens), O14672; recombinant ADAM10, EDANS/DABCYL FRET peptide cleavage, 3 h; inhibition, % at 7 µM; 370,000 tested, 0.62% active;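 active = inhibition above a per-campaign cutoff equal to the mean of compounds falling between control-based bounds plus 3 SD, cut at about 20% in these data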;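 note: 0% = DMSO wells while the 100% control is not disclosed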
FAS-TE inh: FAS thioesterase domain inhibitors, primary screen, biochemical, fluorescence intensity, uHTS | 360,000 tested, 0.67% active | inhibition, % at 15 µM | Fatty acid synthase (Homo sapiens), P49327 | recombinant FAS-TE, OMFH fluorogenic substrate, fluorescence endpoint;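 active = compounds whose normalised, plate-corrected inhibition of enzyme fluorescence in the single-dose primary screen is 50% or more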;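 note: 0% = DMSO with enzyme and 100% = substrate without enzyme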
ADAM17 inh: ADAM17 inhibitors, primary screen, biochemical, QFRET | Disintegrin and metalloproteinase domain-containing protein 17 (Homo sapiens), P78536 | recombinant ADAM17, EDANS/DABCYL FRET peptide cleavage | inhibition, % at 6.95 µM | 370,000 tested, 0.83% active;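 active = inhibition above the mean of compounds lying between control limits plus 3 SD, set per campaign, cut at about 8.5% in these data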;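 note: 0% = DMSO-only wells as the low control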
NPR2 activator: human GC-B receptor activators, primary screen, HEK293 GC-B cells, cGMP TR-FRET, EC30 CNP | 0% at EC30 CNP, 100% saturating CNP | activation, % at 10 µM | 370,000 tested, 0.11% active;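 active = activation at 10 µM reaching about 35% in either raw or pattern-adjusted values, limit read from the data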
NPR1 activator: GC-A stimulated cGMP production enhancers – HEK293 GC-A cells, cGMP TR-FRET, EC30 ANP, primary screen; Atrial natriuretic peptide receptor 1 (Homo sapiens), P16066; 0% at EC30 ANP, 100% saturating ANP; activation, % at 10 µM; 370,000 tested, 0.14% active; AID 1671463, 2021; in the data active = activation above about 40%
ADAM10 confirm: human ADAM10 inhibitors, confirmation, biochemical, QFRET, triplicate; shares compounds with ADAM10 inh; ADAM10 QFRET peptide cleavage, EDANS fluorescence; inhibition, % at 6.95 µM; 2,100 tested, 1% active;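 active = inhibition above about 20% chosen separately for each screening run, limit read from the data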;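 note: 0% = DMSO wells and 100% = marimastat wells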
ADAM17 counter: ADAM17 inhibitors, counter-screen for ADAM10 exosite inhibitor project, biochemical, QFRET, high throughput | shares compounds with ADAM10 inh | 2,100 tested, 0.5% active | ADAM17 QFRET peptide cleavage, EDANS fluorescence | inhibition, % at 6.95 µM;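 active = mean triplicate inhibition above the solvent-only control wells' mean plus 3 SD, cut at about 12% in these data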;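 note: 0% = DMSO wells and 100% = marimastat wells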
* = called active by the depositor; / = no result given. Sampled rows, rich in hits. Any-hit rate of the full collection: about 2%.

SMILES	ADAM10 inh	FAS-TE inh	ADAM17 inh	NPR2 activator	NPR1 activator	ADAM10 confirm	ADAM17 counter
COc1ccccc1N1C(=O)C(Cl)=C(Nc2ccccc2O)C1=O	22*	-8	7	0	6	14	5
COc1ccc(N2CCN(C(=S)Nc3ccc(C)cc3C)CC2)cc1	21*	-3	5	5	-2	0	0
O=CN1N=C(c2ccccc2)CC1c1ccc(Cl)cc1 (centres undefined)	4	4	1	3	2	/	/
COCCNC(=S)N(C)[C@H]1C[C@H]2c3[nH]c4c(-c5ccc6c(c5)OCO6)cccc4c3CCN2C[C@H]1[C@H](C)O	-1	/	3	-2	-10	/	/
COC(=O)CN1C(=S)N(c2ccc(Cl)cc2)C(=O)C1CC(=O)Nc1ccc(F)cc1 (centres undefined)	34*	23	6	-2	1	0	0
Cc1ccc2nc(SCC(=O)N3N=C(c4cccs4)CC3c3ccc(F)cc3)nc(=O)n2c1 (centres undefined)	-5	42	-3	5	2	/	/
O=C(COc1ccc([N+](=O)[O-])cc1)NNC(=O)Nc1ccc([N+](=O)[O-])cc1	-8	48	0	-4	1	/	/
O=C(Nc1cccc(F)c1)OC1CC2CC1[C@H]1CCCCN1[C@H]2Cc1ccccc1 (some centres undefined)	-14	/	-7	-2	-12	/	/
O=C(Nc1cccc(C(F)(F)F)c1)c1cccnc1NCCO	-54	-1	-20	4	2	/	/
CCCCCCCCN1CCS(=O)(=O)N(Cc2ccc(C(F)(F)F)cc2)C(C(=O)OC)C1 (centres undefined)	-8	/	-3	-1	-3	/	/
COc1ccc(NS(=O)(=O)c2cccc(N3CC(O)=C(c4ccccc4)C3=N)c2)cc1	65*	-6	-1	-6	-3	2	0
Cc1cccc(-c2cccc3c4c([nH]c23)[C@@H]2C[C@H]3[C@@H](C(=O)N2CC4)[C@H](C)ON3C)c1	-183	/	-57	-13	-3	/	/
Oc1ccccc1C(Nc1nccs1)c1ccc2cccnc2c1O (centres undefined)	20*	1	8	-5	1	8	3
CCCc1c(Cc2cccc(F)c2)ncn1CCc1ccccc1OC	46*	/	-1	-3	-7	1	1
O=C(Nc1ccc(C(O)(C(F)(F)F)C(F)(F)F)cc1)c1ccc(Cl)cc1	23*	/	6	1	-1	2	1
Cc1ccc(NC(=O)Nc2ccc3c(c2)[C@]2(CC(=O)N(CC(C)C)C2c2ccccc2)C(=O)N3C)cc1Cl (some centres undefined)	22*	/	9.5*	11	-5	7	2
CCOc1ccc(C=NNC(=O)c2cc(-c3ccc(Cl)cc3)n[nH]2)cc1	-4	/	-3	-9	2	/	/
Cc1ccc(-c2cc(C(=O)Nc3ccc(S(=O)(=O)N4CC(C)OC(C)C4)cc3)[nH]n2)c(O)c1 (centres undefined)	13	-3	4	0	-4	/	/
COc1ccc(NC(=O)c2oc3ccccc3c2NC(=O)C2CC2)cc1	-6	16	-3	8	4	/	/
CCc1cc(Cn2nc(-c3ccccc3)cc2C(=O)NCCOC)on1	2	-7	-1	0	6	/	/
O=C(NCCc1c[nH]c2ccccc12)OCc1cn(Cc2cc(F)ccc2F)nn1	1	/	-3	-1	2	/	/

Screening results: PubChem BioAssay, several laboratories
